For 22 compounds, growth results are on record in PubChem BioAssay (NCI).

Some test systems named below: SK-MEL-2 melanoma; EKVX NSCLC; SN12C renal; UO-31 renal; TK-10 renal; ACHN renal; A498 renal; CCRF-CEM leukemia; MOLT-4 leukemia; SR leukemia.
Test in all cases: NCI-60 one-dose screen, 48 h (100 = growth as untreated, 0 = no growth, -100 = all killed)
Holding throughout (conditions): 10 µM unless noted

About 83,000 compounds went through this panel and 20% of them were active in at least one assay; those are over-represented in the sample as a whole.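 The endpoint reported here, percent growth, reads 100 for growth as untreated, 0 for no net growth and -100 for all cells dead.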 Unmarked numbers belong to inactive results. Active and inactive are the calls of the source. Rule for the calls: active = growth percent below 10; inactive = the rest.

On to `CCOC(=O)NC(Cc1ccccc1)c1ccccc1` (stereo not given), for which the growth in the assay with SK-MEL-2 melanoma is 99.2%; in the assay on EKVX NSCLC it was 105%; with SN12C renal it was 106%; in the assay on UO-31 renal, 93.2%; with TK-10 renal, 96%; in the assay on ACHN renal, 109%. The growth with A498 renal was 94%; in the assay on CCRF-CEM leukemia it was 98.1%; in the assay on MOLT-4 leukemia, 85.8%; in the assay with SR leukemia it was 81.7%.
Consider `Cc1cnc(SCc2ccc(Cl)cc2Cl)nc1Nc1ccc(Cl)c(Cl)c1`, for which the growth in the assay with SK-MEL-2 melanoma was 87.9%; with EKVX NSCLC, 94.2%; in the assay on SN12C renal it was 93%; with UO-31 renal, 74.6%; in the assay with TK-10 renal it was 100%; with ACHN renal, 96.4%. In addition, the growth in the assay on A498 renal is 85.7%; with CCRF-CEM leukemia it was 85.6%; with MOLT-4 leukemia it was 59.5%; with SR leukemia it was 72%.
Turning to `Cc1[nH]c2ncnc(Oc3ccc(NC(=O)Nc4ccc(Cl)c(C(F)(F)F)c4)cc3)c2c1C`, the growth in the assay with SK-MEL-2 melanoma is 61.2%; in the assay on EKVX NSCLC it was 43%; in the assay with SN12C renal, 69%; in the assay on UO-31 renal, 70.1%; in the assay with TK-10 renal, 81.1%; in the assay with ACHN renal it was 39.9%. The growth with A498 renal is 76%; in the assay on CCRF-CEM leukemia, 24.1%; in the assay on MOLT-4 leukemia, 27.4%; in the assay on SR leukemia it was 9.11% (active).
As to `CC1(C)[C@@H](O)CC[C@]2(C)[C@H]3CC[C@@H]4[C@H]5[C@H](c6cn(-c7ccccc7)nn6)CC[C@]5(CO)CC[C@@]4(C)[C@]3(C)CC[C@@H]12`, the growth in the assay on SK-MEL-2 melanoma is 92.4%; in the assay with EKVX NSCLC, 88%; with SN12C renal, 90%; in the assay on UO-31 renal, 79.9%; with TK-10 renal it was 98.4%; in the assay with ACHN renal it was 84.4%. For the same compound, the growth in the assay with A498 renal is 87.6%; in the assay with CCRF-CEM leukemia, 94.4%; in the assay with MOLT-4 leukemia, 67.7%; in the assay with SR leukemia, 64.7%.
On to `O=C(O)C(C(=O)O)c1cccc2ccccc12`, for which the growth was 95.2% with SK-MEL-2 melanoma; 108% with EKVX NSCLC; 100% in the assay on SN12C renal; 88.5% in the assay on UO-31 renal; 89.3% in the assay on TK-10 renal; 105% in the assay on ACHN renal. In addition, the growth with A498 renal is 85.6%; in the assay with CCRF-CEM leukemia, 92.2%; in the assay on MOLT-4 leukemia it was 94.4%; with SR leukemia it was 90.6%.
As to `COc1cc(/C=N/Nc2nc(-c3ccc(F)cc3)c(C#N)c(N3CCOCC3)n2)ccc1O`, the growth was 114% in the assay with SK-MEL-2 melanoma; 90.5% with EKVX NSCLC; 89.4% with SN12C renal; 81.7% in the assay on UO-31 renal; 98.9% in the assay on TK-10 renal; 91.3% in the assay on ACHN renal. The growth in the assay on A498 renal is 87.8%; with CCRF-CEM leukemia it was 84.1%; in the assay with MOLT-4 leukemia, 73.4%; in the assay with SR leukemia it was 74.9%.
For `O=C1NN(c2ccccc2)C(c2ccc3c(c2)OCO3)N2CCC[C@@H]12` (stereo not given in full), the growth in the assay with SK-MEL-2 melanoma is 89.8%; in the assay with EKVX NSCLC it was 102%; with SN12C renal it was 110%; with UO-31 renal it was 85.4%; in the assay on TK-10 renal, 92.2%; in the assay with ACHN renal, 101%. Besides, the growth in the assay with A498 renal was 97.5%; in the assay with CCRF-CEM leukemia, 108%; with MOLT-4 leukemia, 102%; in the assay on SR leukemia it was 92.1%.
On to `COc1cc(-c2csc(NC(=O)Nc3cc(Cl)cc(Cl)c3)n2)cc(OC)c1OC`, for which the growth in the assay with SK-MEL-2 melanoma was 75.2%; in the assay on EKVX NSCLC, 1.71% (active); in the assay with SN12C renal, -84% (active); with UO-31 renal, -66% (active); in the assay on TK-10 renal, -68.9% (active); in the assay on ACHN renal, -33% (active). Besides, the growth in the assay with A498 renal is -25.9% (active); in the assay on CCRF-CEM leukemia, 13.5%; in the assay on MOLT-4 leukemia, 16.3%; with SR leukemia, -4.59% (active).
Turning to `Nc1c(C(=O)Nc2ccccn2)sc2nc3c(cc12)CCCCC3`, the growth was 44.2% in the assay with SK-MEL-2 melanoma; 37.8% with EKVX NSCLC; 39.4% in the assay on SN12C renal; 49% with UO-31 renal; 71.9% in the assay with TK-10 renal; 52.6% with ACHN renal. Moreover, the growth in the assay on A498 renal is 25.9%; in the assay on CCRF-CEM leukemia, 6.92% (active); with MOLT-4 leukemia it was 15.5%; in the assay on SR leukemia, 8.04% (active).
Regarding `N#Cc1ccc(C2C3=C(CCCC3=O)OC3=C2C(=O)c2ccccc2C3=O)cc1` (stereo not given), the growth in the assay with SK-MEL-2 melanoma is 43.7%; with EKVX NSCLC, 63.1%; in the assay on SN12C renal it was 12.6%; in the assay with UO-31 renal it was 85.8%; in the assay on TK-10 renal, 99.7%; in the assay on ACHN renal, 66.7%. Besides, the growth with A498 renal was 109%; in the assay with CCRF-CEM leukemia it was 15.8%; with MOLT-4 leukemia, -6.58% (active); in the assay on SR leukemia it was 60.9%.
As to `O=C(/C(=C\c1c(-c2ccccc2)[nH]c2ccccc12)S(=O)(=O)c1ccccc1)c1ccccc1`, the growth was 35.8% in the assay with SK-MEL-2 melanoma; 28.7% with EKVX NSCLC; 82% with SN12C renal; 60.9% in the assay with UO-31 renal; 78.2% with TK-10 renal; 48.7% in the assay with ACHN renal. Further, the growth with A498 renal is 54.3%; with CCRF-CEM leukemia, 21%; in the assay on MOLT-4 leukemia, 3.71% (active); in the assay with SR leukemia, 15.1%.
As for `Nc1cc(N)nc(SCC(=O)O)n1`, the growth in the assay with SK-MEL-2 melanoma was 99.7%; with EKVX NSCLC, 106%; in the assay with SN12C renal, 103%; with UO-31 renal, 94.4%; in the assay with TK-10 renal, 98.2%; in the assay on ACHN renal, 109%. The growth with A498 renal was 89.4%; in the assay on CCRF-CEM leukemia, 96.2%; with MOLT-4 leukemia it was 103%; with SR leukemia, 92.3%.
As for `Cc1nc(C)c(C)nc1C`, the growth in the assay with SK-MEL-2 melanoma is 97.9%; in the assay with EKVX NSCLC, 109%; in the assay on SN12C renal, 101%; in the assay with UO-31 renal, 93.4%; in the assay on TK-10 renal, 95.7%; in the assay with ACHN renal, 114%. Moreover, the growth with A498 renal was 102%; in the assay on CCRF-CEM leukemia it was 89.5%; in the assay with MOLT-4 leukemia, 99.8%; in the assay on SR leukemia it was 108%.
`C#C[C@@]1(O)[C@@H](CO)O[C@@H](n2cc(Cl)c3c(N)ncnc32)[C@@H]1O`: the growth with SK-MEL-2 melanoma is -20.6% (active); with EKVX NSCLC, -32.4% (active); in the assay with SN12C renal, 1.7% (active); in the assay with UO-31 renal, -60.1% (active); in the assay with TK-10 renal it was -3.3% (active); with ACHN renal, -12.5% (active). For the same compound, the growth in the assay with A498 renal is -68.8% (active); with CCRF-CEM leukemia, 5.93% (active); with MOLT-4 leukemia, 1.07% (active); with SR leukemia, 0.983% (active).
As to `CC(C)C[C@H](C(=O)O)N(C)C(=O)[C@@H]1CCCN1C(=O)[C@H](C)OC(=O)[C@H](CCC(N)=O)NC(=O)[C@@H]1CCC(=O)N1`, the growth with SK-MEL-2 melanoma was 110%; with EKVX NSCLC, 94.1%; in the assay with SN12C renal, 97.1%; with UO-31 renal it was 88.3%; in the assay on TK-10 renal, 105%; in the assay on ACHN renal, 106%. Further, the growth with A498 renal is 107%; in the assay on CCRF-CEM leukemia, 102%; with MOLT-4 leukemia, 111%; in the assay with SR leukemia it was 94.4%.
On to `CCN(CC)c1ccc2c(c1)Oc1nc(N)c(C#N)c(N)c1C2Sc1ccc(OC)cc1` (stereo not given), for which the growth in the assay on SK-MEL-2 melanoma was -61.2% (active); with EKVX NSCLC it was 4.46% (active); with SN12C renal, 4.18% (active); in the assay with UO-31 renal, -44.7% (active); in the assay with TK-10 renal, 23.1%; in the assay with ACHN renal, 32.2%. For the same compound, the growth with A498 renal was 106%; with CCRF-CEM leukemia, 0.612% (active); in the assay on MOLT-4 leukemia, 2.47% (active); in the assay with SR leukemia, -9.3% (active).
`C=C1C(=O)O[C@H]2[C@H]1CC/C(COC(=O)c1cc3ccccc3o1)=C\CC[C@@]1(C)O[C@@H]21`: the growth in the assay on SK-MEL-2 melanoma was -34.7% (active); in the assay on EKVX NSCLC it was -26.4% (active); in the assay with SN12C renal it was -1.94% (active); in the assay on UO-31 renal, 3.76% (active); with TK-10 renal, 39.2%; in the assay on ACHN renal it was 7.04% (active). Also, the growth in the assay on A498 renal was 103%; in the assay on CCRF-CEM leukemia, 1.96% (active); in the assay on MOLT-4 leukemia, -9.79% (active); in the assay on SR leukemia, -1.95% (active).
With `Cc1nnc(/N=C2\NC(=O)/C(=C/c3ccsc3)S2)s1`, the growth with SK-MEL-2 melanoma is 95.5%; with EKVX NSCLC, 93.6%; with SN12C renal it was 99.7%; in the assay on UO-31 renal it was 81.2%; in the assay with TK-10 renal, 96.7%; in the assay on ACHN renal it was 106%. For the same compound, the growth is 87.7% with A498 renal, 95.1% with CCRF-CEM leukemia, 95% in the assay on MOLT-4 leukemia and 103% with SR leukemia.
Regarding `COc1cc(C2=NNC(c3ccc(N(C)C)cc3)C2)cc(OC)c1OC` (stereo not given), the growth is 60.9% in the assay on SK-MEL-2 melanoma; 44.4% in the assay with EKVX NSCLC; 49.3% in the assay with SN12C renal; 38.9% with UO-31 renal; 59.2% in the assay with TK-10 renal; 50.6% in the assay with ACHN renal. Also, the growth in the assay on A498 renal was -8.21% (active); with CCRF-CEM leukemia it was 17%; with MOLT-4 leukemia it was 37.1%; with SR leukemia it was -5.74% (active).
As to `Cc1cc2ccccc2c[n+]1CC(=O)c1ccc(-c2ccccc2)cc1`, the growth in the assay with SK-MEL-2 melanoma was 84.3%; in the assay on EKVX NSCLC, 54.8%; in the assay with SN12C renal, 55.4%; in the assay with UO-31 renal, 61.5%; in the assay with TK-10 renal it was 68.5%; with ACHN renal, 79.4%. Further, the growth is 56.5% in the assay on A498 renal, 53.4% in the assay on CCRF-CEM leukemia, 49.3% in the assay with MOLT-4 leukemia and 54.7% in the assay on SR leukemia.
Take `COc1ccc2nc(-c3ccc(Cl)cc3)cc(C(=O)N3N=C(c4ccc(N)cc4)CC3c3ccccc3)c2c1` (stereo not given): the growth was 43.2% in the assay with SK-MEL-2 melanoma; 35.6% in the assay with EKVX NSCLC; 57.8% with SN12C renal; 45.5% with UO-31 renal; 68.1% in the assay on TK-10 renal; 52.8% in the assay with ACHN renal. In addition, the growth in the assay with A498 renal is 56.9%; in the assay on CCRF-CEM leukemia, 31.2%; in the assay with MOLT-4 leukemia, 43.2%; with SR leukemia it was 25.1%.
Turning to `C#Cc1cccc(Nc2ncnc3ccc(NC(=O)c4ccccc4)cc23)c1`, the growth in the assay with SK-MEL-2 melanoma is 85.3%; with EKVX NSCLC, 52.3%; in the assay on SN12C renal it was 76.6%; in the assay with UO-31 renal, 56%; with TK-10 renal, 26.1%; in the assay with ACHN renal it was 39.6%. In addition, the growth in the assay on A498 renal was 65.4%; in the assay on CCRF-CEM leukemia, 89.7%; in the assay on MOLT-4 leukemia, 59.5%; with SR leukemia, 61.8%.
